Screen size: about 69,000 compounds; about 950 (1.4%) showed an effect of 50% or more. This is one part of a sample in which strong results are shown more often than they occur.
system: Mycobacterium tuberculosis; test: Cornell M. t heat shock assay; assay type: functional, organism-based; design: dose or concentration left out as unconfirmed; further: in the data most compounds retested in dose-response had high values

Row | Compound | Percent Effect [%]
1 | CCCS(=O)(=O)N1CC(=O)N(Cc2ccccc2OC)CC(O)C1 (stereo unspecified) | 56.43
2 | CC(=O)N1CC(=O)N(c2cnn(C)c2)CC12CCN(Cc1cccs1)C2.O=C(O)C(F)(F)F (stereo unspecified) | -1.108
3 | CCC(=O)Nc1ccc2c(c1)C1(CCOCC1)CN2CCF.O=C(O)C(F)(F)F | 28.61
4 | CCN1CCC(CNCc2c[nH]nc2C(C)(C)C)C1.Cl (stereo unspecified) | 48.77
5 | O=C(O)C(F)(F)F.c1cnc(NCc2nnn3c2CN(Cc2ccco2)CCC3)nc1 | -16.16
6 | O=C(O)C(F)(F)F.O=C(c1ccnnc1)N1C[C@H]2CCC[C@@]2(COCc2ccccn2)C1 | -25.48
7 | c1ccc(-c2nc3c(c(NCCc4c[nH]cn4)n2)CCNC3)cc1 | 103.9
8 | Cc1ccc(CN2CC(O)CN(C(=O)OCC(C)C)CC2=O)cc1 (stereo unspecified) | 52.29
9 | CCCc1cc(C(=O)NCCC2=CCCCC2)[nH]n1 | 8.132
10 | COc1cccc(C(=O)N2CCOC3(CCCN(C(C)=O)C3)C2)c1 (stereo unspecified) | 5.566
11 | CCC(C)[C@H](N)c1nnc(SCC(=O)Nc2ccc(Br)cc2)o1.Cl (stereo partly specified) | -9.343
12 | Cn1cc(N2CC3(CCN(CC4CCC4)CC3)OCC2=O)cn1.O=C(O)C(F)(F)F | 10.75
13 | Cl.Cl.NCC1[C@H]2CN(Cc3ccccc3F)C[C@@H]12 (stereo partly specified) | -12.63
14 | OCc1ccc(CN(CCCn2ccnc2)Cc2cccnc2)o1 | 13
15 | C1CC(CO[C@@H]2CC[C@H]3[C@H]2OCCN3CC2CC2)CCO1.O=C(O)C(F)(F)F | -24.78
16 | Cc1ccc(CN2Cc3nnn(C)c3C(COCC3CC3)C2)s1.O=C(O)C(F)(F)F (stereo unspecified) | -11.83
17 | O=C(O)C(F)(F)F.c1cc(-c2ccc3nc(C4CCN(CC5CC5)CC4)nn3c2)cs1 | -34.74
18 | CNC(=O)CN1CC[C@H]2CN(C(=O)c3ccc(C)cc3)C[C@H]2C1.O=C(O)C(F)(F)F | -25.29
19 | CCN(C)c1ncnc2c1CCN(Cc1csc(C)n1)CC2.O=C(O)C(F)(F)F.O=C(O)C(F)(F)F | 2.134
20 | Cn1ccc(C(=O)N2C[C@@H]3OCCN(c4ncccn4)[C@@H]3C2)n1.O=C(O)C(F)(F)F | -20
21 | COc1nc2c(cc1C(=O)N(C)Cc1[nH]nc3c1CCC3)CCC2 | 0.3103

Row | Compound | Percent Effect [%]
22 | CC(C)c1nc(CN2CCc3onc(-c4cccc(F)c4)c3C2)no1 | 35.68
23 | O=C(NCCc1ccccc1)NCC(O)c1cccs1 (stereo unspecified) | 20.6
24 | O=C(O)C(F)(F)F.O=C(O)C(F)(F)F.c1csc(CN2C[C@@H]3COC[C@]3(COCc3ccncc3)C2)c1 | -17.61
25 | CC(=O)c1c(C)nn(CC(=O)Nc2ccc(F)cc2)c1C | 21.2
26 | Cc1ccc(CN(CCN(C)C)Cc2ncc[nH]2)s1 | -11.95
27 | Cc1ccc(CN2C[C@@H](OCc3ccccn3)[C@H]3COC[C@H]32)o1.O=C(O)C(F)(F)F.O=C(O)C(F)(F)F | 4.099
28 | Cc1ccnc(NC(=O)c2[nH]nc(C(C)C)c2Br)c1 | 68.96
29 | Cc1ccc(CN(CCCn2ccnc2)Cc2cccs2)s1.O=C(O)CC(O)(CC(=O)O)C(=O)O | 106
30 | O=C(O)C(F)(F)F.O=C(O)[C@]12CCCN(C3CCOC3)C[C@H]1CN(c1nncs1)C2 (stereo partly specified) | 32.9
31 | CN1CCOCC2(CCCN(C(=O)c3ccccc3F)C2)C1.O=C(O)C(F)(F)F (stereo unspecified) | -25.25
32 | CC(C)N(C)Cc1nnn2c1CN(Cc1cccnc1)CCC2.O=C(O)C(F)(F)F.O=C(O)C(F)(F)F.O=C(O)C(F)(F)F | -0.7766
33 | COc1ccc(CC(=O)N2CC[C@@H](OC)[C@@H]2Cc2cccnc2)cc1.O=C(O)C(F)(F)F | -4.792
34 | Cl.c1ccc(CN2CCNCC(Cc3cnccn3)C2)cc1 (stereo unspecified) | -10.09
35 | COCCN1CC[C@H]2OCC[C@@H](C(=O)N3CCCO3)[C@H]2C1.O=C(O)C(F)(F)F | -19.22
36 | O=C(O)C(F)(F)F.O=C1[C@H]2CN(Cc3nccs3)C[C@H]2CN1c1cncnc1 | -2.915
37 | Cl.Nc1cnn(CC(=O)N2CCCCC2)c1 | -8.542
38 | COc1cccc([C@@H]2N[C@H](c3nccs3)Cc3ccsc32)c1OC | 50.14
39 | CCC(C)NC(=O)CS(=O)(=O)Cc1ccccc1Cl (stereo unspecified) | -5.393
40 | Cc1cnn(CC2CN(Cc3nccn3CC(F)(F)F)CCO2)c1 (stereo unspecified) | -15.97
41 | CCc1c(C)sc2ncnc(N3CC[C@@H](N4CCOCC4)[C@H](O)C3)c12 | 11.35
42 | CC(Cn1cccn1)NCc1csc(-c2ccccc2F)n1 (stereo unspecified) | 54.47

Row | Compound | Percent Effect [%]
43 | COc1cc(N2C[C@@H]3COC[C@]3(COCc3cccc(C)n3)C2)ncn1.O=C(O)C(F)(F)F.O=C(O)C(F)(F)F | 1.772
44 | NCC1CCCN(c2nc(-c3ccccc3)nc3c2CCNCC3)C1 (stereo unspecified) | 69.25
45 | Cc1cccc(CN2CCOCC3(CCN(C4CCOCC4)C3)C2)c1.O=C(O)C(F)(F)F.O=C(O)C(F)(F)F (stereo unspecified) | -7.998
46 | COCCN1CCN(c2cccc(C)n2)Cc2ccc(C)nc21.O=C(O)C(F)(F)F.O=C(O)C(F)(F)F | 28.62
47 | Cc1ccc(N2CC[C@H]3C[C@@H](C(=O)N4CCOCC4)O[C@H]3C2)nn1.O=C(O)C(F)(F)F | 9.789
48 | c1cc(CN(CCCn2ccnc2)Cc2ccoc2)ccn1 | 0.7312
49 | CC(=O)Nc1nccn1Cc1ccccc1Cl | 63.7
50 | Cc1nc(N2CCCC2)nc2c1CCN(Cc1ccoc1)CC2.O=C(O)C(F)(F)F | 64.12
51 | CS(=O)(=O)NCc1cn2c(n1)CN(Cc1cccnc1)CC2.O=C(O)C(F)(F)F.O=C(O)C(F)(F)F | 42.6
52 | C[C@H](NC(=O)OC(C)(C)C)c1nnc(S(=O)(=O)Cc2cccc(F)c2)o1 | -6.703
53 | CCO[C@H]1COC[C@@H]1NC(=O)c1c[nH]nc1C1CCCCC1 | -8.48
54 | O=C(NC1CCCC1)c1nc2c(o1)CN(CCO)C2 | 51.46
55 | O=C(NC1CCCC1)c1nc2c(o1)CN(C(=O)CCO)C2 | 6.229
56 | CC(=O)Nc1nc(CN2CCCC2Cn2cncn2)cs1 (stereo unspecified) | -13
57 | Cn1cnc(S(=O)(=O)N2CCCC2)c1Cl | 74.4
58 | CC(C(=O)NN1CCOCC1)n1nc(C(F)(F)F)c(Cl)c1C1CC1 (stereo unspecified) | -25.21
59 | Cc1nc(Nc2nncs2)cc(C2CCCN2C)n1 (stereo unspecified) | -13.41
60 | CC(C)(C)c1cnc(CNCC2CCCN2c2cccnn2)o1 (stereo unspecified) | -26.2
61 | O=C(O)C(F)(F)F.O=C(O)C(F)(F)F.c1cncc(C2COC3(CCN(CC4CCOCC4)CC3)C2)c1 (stereo unspecified) | -13.27
